“And” between values parts separate entries of the source, which are not always exact repeats. Equal values may be shown once. Results filed as inconclusive are left out. Where a call stands in place of a potency, no number is given. A structure can be active in one record and inactive in another. The source made the active and inactive calls. Unless noted, the call rests on the fitted dose curve; in most records, active means well fitted curve in the direction sought with a large enough effect in the repeat runs; inconclusive means weak or mixed curves; inactive means no such curve, though single readings can be large; an effect the other way counts as inactive or inconclusive.
What was measured:
[1] = qHTS assay to identify small molecule agonists of the progesterone receptor (PR) signaling pathway - cell viability counter screen (AID 1346799; calls by dose curve; further: nearly all actives have a fitted effect of over 45% in size; further: potency means the concentration at half of the fitted maximal effect)
In short: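 Cells (PR-UAS-bla HEK293T) are plated at 3,000/well in 2% charcoal-stripped FBS medium, rested 6 hr, dosed and incubated 16 hr at 37C. CellTiter-Glo is then added and luminescence measured after 30 min at room temperature.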

[2] = qHTS assay to identify small molecule agonists of the TGF-beta/Smad signaling pathway - cell viability counter screen (AID 1346829); further: top concentration of the series differs between compounds; nearly all actives have a fitted effect of over 45% in size
In short: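 Here the cytotoxicity of library compounds is measured in SBE-bla HEK 293T cells treated for 5 hr, using CellTiter-Glo added to wells already read for the beta-lactamase reporter.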

[3] = qHTS assay to identify small molecule agonists of the TGF-beta/Smad signaling pathway (AID 1346859; active means well fitted activation curve with a large enough effect in the signal ratio in the repeat runs, not every such curve was filed as active; the % refers to the signal ratio; further: series mostly up to about 77 µM)
In short: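 Reporter line: HEK 293T with stably integrated SBE-controlled beta-lactamase. Compound exposure lasts 5 hr at 37 C and 5% CO2; substrate loading follows for 2 hr at room temperature, with emission read at 460 and 530 nm.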

[4] = target: Thyrotropin-releasing hormone receptor (Homo sapiens) (UniProt P34981); assay: qHTS assay to identify small molecule antagonists of the thyrotropin-releasing hormone receptor (TRHR) signaling pathway (AID 1346877; active means well fitted inhibition curve with a large enough effect in the repeat runs, not every such curve was filed as active; further: series mostly up to about 51 µM)
Thyrotropin-releasing hormone receptor (Homo sapiens), sequence (P34981 whole entry, looked up): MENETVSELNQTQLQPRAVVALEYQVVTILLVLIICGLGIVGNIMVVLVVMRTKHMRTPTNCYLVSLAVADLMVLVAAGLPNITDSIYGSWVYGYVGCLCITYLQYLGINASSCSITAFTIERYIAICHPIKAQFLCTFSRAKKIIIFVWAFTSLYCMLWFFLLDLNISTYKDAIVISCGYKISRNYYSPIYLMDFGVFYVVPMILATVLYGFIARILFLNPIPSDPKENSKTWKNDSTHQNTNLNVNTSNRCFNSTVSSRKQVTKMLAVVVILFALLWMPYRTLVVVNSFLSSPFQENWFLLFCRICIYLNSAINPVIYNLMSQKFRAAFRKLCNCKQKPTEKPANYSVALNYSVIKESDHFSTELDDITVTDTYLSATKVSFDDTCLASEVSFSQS
In short: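 Antagonism is measured as suppression of the calcium response to 1 nM TRH in TRHR-HEK293 cells that have been dye-loaded for 2 h at 37 °C after overnight plating. Each compound is tested at 15 concentrations in triplicate.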

[5] = target: Thyrotropin-releasing hormone receptor (Homo sapiens) (UniProt P34981); assay: qHTS assay to identify small molecule agonists of the thyrotropin-releasing hormone receptor (TRHR) signaling pathway (AID 1346891; calls by dose curve;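 further: HEK293 cells expressing TRHR with calcium dye readout; series mostly up to about 58 µM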)
In short: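 Cells: TRHR-Hek293, seeded and incubated 18 h. Dye loading: 2 h at 37 °C. Compound added from DMSO stock by pin tool. Read-out: kinetic calcium fluorescence over 3 min.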

[6] = Human pregnane X receptor (PXR) small molecule agonists, qHTS cell viability counter screen (AID 1346977); further: nearly all actives have a fitted effect of over 50% in size; further: potency means the concentration at half of the fitted maximal effect
In short: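 Cytotoxicity counter screen run in the same wells as the PXR luciferase assay, using PXR-Luc HepG2 cells in charcoal-stripped serum medium. Viability: CellTiter-Fluor fluorescence after 24hr compound treatment.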

[7] = Caspase-3/7 induction in HepG2 cells by small molecules, qHTS assay (AID 1346978); further: nearly all actives have a fitted effect of over 15% in size
In short: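 Wild-type HepG2 cells, 2,000/well, settled 5 hr at 37 C and 5% CO2, then compound-treated for 17 hr; caspase-3/7 activity read by luminescent Caspase-Glo 3/7 after 30 min at room temperature.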

[8] = Caspase-3/7 induction in CHO-K1 cells by small molecules, qHTS cell viability counter screen (AID 1346979); further: nearly all actives have a fitted effect of over 35% in size; further: potency means the concentration at half of the fitted maximal effect
In short: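 Cytotoxicity counter screen run in parallel with the caspase-3/7 assay: CHO-K1 cells, 16hr compound treatment at 37C, then CellTiter-Fluor for 1hr before fluorescence reading.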

[9] = Caspase-3/7 induction in CHO-K1 cells by small molecules, qHTS assay (AID 1346980); further: nearly all actives have a fitted effect of over 15% in size
In short: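 Wild-type CHO-K1 cells exposed to compounds for 17hr at 37 C, 5% CO2. Caspase-3/7 activity then measured by Caspase-Glo 3/7 luminescence after 30min at room temperature.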

[10] = Caspase-3/7 induction in HepG2 cells by small molecules, qHTS cell viability counter screen (AID 1346981); further: series mostly up to about 92 µM; nearly all actives have a fitted effect of over 30% in size
In short: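 Cell viability is measured as a cytotoxicity counter screen alongside the Caspase-Glo 3/7 readout in identical wells. Wild-type HepG2 cells are treated with test compounds for 16 hr at 37 C before CellTiter-Fluor addition and a 1-hr incubation.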

[11] = target: Nuclear receptor subfamily 1 group I member 2 (Homo sapiens) (UniProt O75469); assay: Human pregnane X receptor (PXR) small molecule agonists, qHTS assay (AID 1346982); further: nearly all actives have a fitted effect of over 35% in size; further: potency means the concentration at half of the fitted maximal effect
Nuclear receptor subfamily 1 group I member 2 (Homo sapiens), sequence (O75469 whole entry, looked up): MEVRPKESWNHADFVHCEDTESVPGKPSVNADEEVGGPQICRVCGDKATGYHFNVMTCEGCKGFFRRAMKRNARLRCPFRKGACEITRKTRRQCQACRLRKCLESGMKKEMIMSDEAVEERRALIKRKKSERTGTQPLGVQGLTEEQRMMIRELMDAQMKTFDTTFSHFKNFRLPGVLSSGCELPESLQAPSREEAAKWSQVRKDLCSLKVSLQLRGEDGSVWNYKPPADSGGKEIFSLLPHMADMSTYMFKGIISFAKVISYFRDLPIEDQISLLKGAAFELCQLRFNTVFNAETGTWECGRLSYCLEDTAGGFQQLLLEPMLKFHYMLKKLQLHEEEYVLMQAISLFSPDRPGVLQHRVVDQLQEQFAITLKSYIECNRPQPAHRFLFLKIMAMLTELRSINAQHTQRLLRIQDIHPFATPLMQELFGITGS
In short: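 Cells: HepG2 stably carrying PXR-Luc. Medium held 5% charcoal-stripped FBS. Compounds in DMSO added after 5 hr plating, incubated 24 hr, then luminescence quantified with ONE-Glo.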

[12] = target: Acetylcholinesterase (Homo sapiens) (UniProt P22303); assay: Acetylcholinesterase (AChE) small molecule antagonists: colormetric cell-based qHTS assay (AID 1347395; calls by dose curve; further: nearly all actives have a fitted effect of over 30% in size; further: potency means the concentration at half of the fitted maximal effect)
Acetylcholinesterase (Homo sapiens), sequence (P22303 whole entry, looked up): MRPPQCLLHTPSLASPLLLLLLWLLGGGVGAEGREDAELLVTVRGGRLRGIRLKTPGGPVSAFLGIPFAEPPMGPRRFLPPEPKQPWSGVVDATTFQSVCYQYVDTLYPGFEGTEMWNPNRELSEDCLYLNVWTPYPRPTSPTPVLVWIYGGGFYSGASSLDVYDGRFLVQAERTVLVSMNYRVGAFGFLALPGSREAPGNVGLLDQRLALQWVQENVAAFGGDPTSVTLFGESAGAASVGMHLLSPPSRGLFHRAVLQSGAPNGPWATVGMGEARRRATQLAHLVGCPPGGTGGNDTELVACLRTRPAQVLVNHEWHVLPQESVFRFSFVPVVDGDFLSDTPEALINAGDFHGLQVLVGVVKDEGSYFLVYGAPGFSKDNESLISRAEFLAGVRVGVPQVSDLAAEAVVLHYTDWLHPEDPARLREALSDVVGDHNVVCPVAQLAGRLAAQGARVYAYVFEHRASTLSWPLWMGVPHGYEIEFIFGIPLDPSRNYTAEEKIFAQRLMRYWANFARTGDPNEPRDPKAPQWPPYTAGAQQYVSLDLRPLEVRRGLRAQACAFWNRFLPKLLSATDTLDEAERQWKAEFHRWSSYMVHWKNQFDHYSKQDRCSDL
In short: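 Cells (SH-SY5Y, 2,000 per well) are seeded and left overnight at 37 C. Compound is added for 30 min, then DTNB and acetylthiocholine for a further 90 min at 37 C before absorbance-based thiocholine detection.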

[13] = target: Acetylcholinesterase (Homo sapiens) (UniProt P22303); assay: Acetylcholinesterase (AChE) small molecule antagonists: fluorescence cell-based qHTS assay (AID 1347398; calls by dose curve; further: nearly all actives have a fitted effect of over 50% in size; further: potency means the concentration at half of the fitted maximal effect); details: Potency: AChE activity
In short: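 SH-SY5Y, 2,000 cells/well, attached overnight; cmpd 30 min 37 C; acetylthiocholine/Thiolite Green cocktail 40 min RT; fluorescence Ex/Em 490/520 nm.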

[14] = target: Acetylcholinesterase (Homo sapiens) (UniProt P22303); assay: Acetylcholinesterase (AChE) small molecule antagonists: enzyme-based qHTS assay with human liver microsomes (AID 1347399; calls by dose curve; further: nearly all actives have a fitted effect of over 60% in size; further: potency means the concentration at half of the fitted maximal effect); details: Potency: qHTS inhibition
In short: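 Recombinant human AChE (50 mU/mL in the enzyme mix) and human liver microsomes (0.25 mg/mL final) were preincubated with compound and NADPH (0.25 mg/mL final) for 30 min at 37 C. Acetylthiocholine/DTNB was then added; thiocholine was read colorimetrically after 10 min at room temperature.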

[15] = target: Cytochrome P450 2D6 (Homo sapiens) (UniProt P10635); assay: Cytochrome P450 Family 2 Subfamily D Member 6 (CYP2D6) small molecule antagonists: luciferase reporter qHTS assay (AID 1671196); further: nearly all actives have a fitted effect of over 50% in size; further: potency means the concentration at half of the fitted maximal effect
Cytochrome P450 2D6 (Homo sapiens), sequence (P10635 whole entry, looked up): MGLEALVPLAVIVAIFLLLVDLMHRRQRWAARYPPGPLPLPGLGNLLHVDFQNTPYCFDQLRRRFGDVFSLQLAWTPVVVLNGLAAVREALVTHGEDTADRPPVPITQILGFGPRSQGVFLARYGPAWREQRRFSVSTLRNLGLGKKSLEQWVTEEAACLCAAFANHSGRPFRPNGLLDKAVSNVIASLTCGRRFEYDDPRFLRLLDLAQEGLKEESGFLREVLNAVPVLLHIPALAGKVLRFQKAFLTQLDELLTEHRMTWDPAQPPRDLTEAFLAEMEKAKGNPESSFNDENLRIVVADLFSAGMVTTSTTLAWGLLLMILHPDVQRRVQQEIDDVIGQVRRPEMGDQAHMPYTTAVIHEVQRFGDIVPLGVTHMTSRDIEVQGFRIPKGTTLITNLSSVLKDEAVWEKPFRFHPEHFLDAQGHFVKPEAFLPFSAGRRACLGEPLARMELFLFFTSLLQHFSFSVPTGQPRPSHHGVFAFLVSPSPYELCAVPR
In short: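 Enzyme and proluciferin substrate were first combined with test chemical for 10 min at room temperature. Adding NADPH regeneration solution started a 1 h reaction, stopped with luciferin detection reagent and read by luminescence 20 min later.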

[16] = qHTS assay to identify small molecule antagonists of the TGF-beta/Smad signaling pathway - cell viability counter screen (AID 1346824); further: nearly all actives have a fitted effect of over 50% in size
In short: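 SBE-bla HEK 293T cells, incubated overnight, then compound plus 0.25 ng/mL TGF-beta1 (stock added) for 5 hr at 37 C. Viability was read in the same wells by CellTiter-Glo luminescence after 30 min at room temperature.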

[17] = target: Acetylcholinesterase (Homo sapiens) (UniProt P22303); assay: Acetylcholinesterase (AChE) small molecule antagonists: enzyme-based qHTS assay (AID 1347397; calls by dose curve; further: nearly all actives have a fitted effect of over 55% in size); details: Potency: AChE enzyme activity inhibition
In short: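 Colorimetric DTNB read-out of thiocholine released from acetylthiocholine by recombinant human AChE (50 mU/mL as dispensed). Compounds were preincubated 30 min at RT before substrate/DTNB addition, with a 10 min RT reaction.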

[18] = target: Nuclear receptor subfamily 1 group I member 2 (Rattus norvegicus) (UniProt Q9R1A7); assay: Rat pregnane X receptor (rPXR) activation by small molecules, qHTS assay (AID 1346983); details: rPXR luciferase reporter cells, One-Glo luminescence, 24 h; stronger effect = higher value; further: nearly all actives have a fitted effect of over 20% in size
Nuclear receptor subfamily 1 group I member 2 (Rattus norvegicus), sequence (Q9R1A7 whole entry, looked up): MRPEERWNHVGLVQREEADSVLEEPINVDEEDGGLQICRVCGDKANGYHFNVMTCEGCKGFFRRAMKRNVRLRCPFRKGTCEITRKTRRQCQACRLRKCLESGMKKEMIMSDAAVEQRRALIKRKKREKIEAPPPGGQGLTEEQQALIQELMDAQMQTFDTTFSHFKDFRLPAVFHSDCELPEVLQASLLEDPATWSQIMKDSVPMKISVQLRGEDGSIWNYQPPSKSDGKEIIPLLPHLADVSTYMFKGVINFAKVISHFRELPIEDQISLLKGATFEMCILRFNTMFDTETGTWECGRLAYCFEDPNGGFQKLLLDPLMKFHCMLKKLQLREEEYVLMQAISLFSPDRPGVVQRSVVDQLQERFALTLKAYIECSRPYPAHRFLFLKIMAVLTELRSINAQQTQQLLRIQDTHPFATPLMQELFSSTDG
In short: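 Cell-based rPXR activation assay: rPXR cells, 2,000 per well, rested 5hr at 37 C, then exposed to compounds in DMSO for 24 hr at 37 C. Luciferase activity read by One-Glo luminescence after 30 min at room temperature.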

[19] = target: Nuclear receptor subfamily 1 group I member 2 (Homo sapiens) (UniProt O75469); assay: CYP3A4 induction through human pregnane X receptor (PXR) by small molecules, qHTS assay (AID 1346984); further: nearly all actives have a fitted effect of over 40% in size
In short: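 Quantitative HTS in DPX-2 cells, i.e. HepG2 transfected with PXR response element and CYP3A4-promoter luciferase. Compounds in DMSO incubated 24hr at 37C; then P450-Glo CYP3A4 substrate, 3uM final, 3hr; One-Glo luminescence.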

Row | Structure (SMILES) | Potency [1] | outcome [2] | Potency [3] | outcome [4] | Potency [5] | Potency [6] | outcome [7] | Potency [8] | outcome [9] | Potency [10] | Potency [11] | Potency [12] | Potency [13] | Potency [14] | Potency [15] | Potency [16] | Potency [17] | max activation [18] | outcome [19]
1 | NCCc1ccc(O)cc1 | 21.5 µM (active) and inactive | inactive | inactive | inactive | inactive | inactive | inactive | inactive | inactive | inactive | inactive | 62.8 µM (active) and inactive | inactive | inactive | 25 µM (active) and 7.76 µM (active) |  |  |  | 
2 | O=S(=O)(c1ccc(O)cc1)c1ccc(O)cc1 | inactive | inactive | inactive | inactive | inactive | inactive | inactive | inactive | inactive | inactive | inactive | inactive | inactive | inactive |  |  |  |  | 
3 | CCC(C)(CC)c1cc(NC(=O)c2c(OC)cccc2OC)on1 | inactive | inactive | inactive | inactive | inactive | inactive | inactive |  | inactive | inactive | 4.34 µM (active) and 831 nM (active) |  |  | inactive | inactive | inactive | inactive |  | 
4 | c1ccc(-c2ccccc2)cc1 | inactive | inactive | inactive | inactive | inactive | inactive | inactive | inactive | inactive | inactive | inactive | inactive | inactive | inactive | inactive |  | inactive |  | 
5 | COc1ccc2c3c1O[C@H]1[C@@H](O)C=C[C@H]4[C@@H](C2)N(C)CC[C@@]341 | inactive | inactive | inactive |  |  | 67.5 µM (active) and inactive | inactive | 60.1 µM (active) and inactive | inactive | inactive | inactive | inactive | inactive | inactive |  |  | inactive |  | 
6 | CCN(CC)c1ccccc1 | inactive | inactive | inactive | inactive | inactive | inactive | inactive | inactive | inactive | inactive |  | inactive | inactive | inactive | inactive |  | inactive |  | 
7 | CCOP(=S)(OCC)Oc1cnc2ccccc2n1 | inactive | inactive | inactive | inactive | inactive | inactive | inactive | inactive | inactive |  | inactive and 30.6 µM (active) | inactive and 35.6 µM (active) | inactive and 35.6 µM (active) | inactive and 1 µM (active) | 35.6 µM (active) | inactive | inactive |  | 
8 | NCC(O)c1ccc(O)cc1 (stereo not given) | inactive | inactive | inactive | inactive | inactive | inactive | inactive | inactive | inactive | inactive |  |  |  |  | inactive | inactive |  |  | 
9 | O=[N+]([O-])c1ccc([As](=O)(O)O)cc1 | inactive | inactive | inactive | inactive | inactive | inactive | inactive | inactive | inactive | inactive |  | inactive | inactive | inactive | inactive |  |  | -0.802% (inactive) | inactive
10 | O=NN1CCCCCCC1 | inactive | inactive | inactive | inactive | inactive | inactive | inactive | inactive | inactive |  |  | inactive | inactive | inactive | inactive | inactive |  |  | 
11 | CN1C(=O)CN=C(c2ccccc2)c2cc(Cl)ccc21 | 27.7 µM (active) and inactive | inactive | inactive | inactive | inactive | inactive |  | inactive | inactive | inactive |  |  |  |  |  | inactive |  |  | 
12 | CCC[N+](=O)[O-] | 19 µM (active) and inactive | inactive | inactive |  |  | inactive | inactive | inactive | inactive | inactive | inactive | inactive | inactive | inactive | inactive |  | inactive |  | 
13 | CN(C)[C@@H]1C(=O)C(C(N)=O)=C(O)[C@@]2(O)C(=O)C3=C(O)c4c(O)cccc4[C@@](C)(O)[C@H]3C[C@@H]12 | inactive | inactive | inactive | inactive | inactive | inactive | inactive | inactive | inactive |  | inactive |  |  |  | 31.8 µM (active) and inactive and 19.5 µM (active) |  |  | -1.09% (inactive) | inactive
14 | Nc1ccc(Oc2ccc(N)cc2)cc1 | inactive | inactive | inactive |  |  | inactive | inactive | inactive | inactive | inactive | 62 µM (active) | inactive | inactive | inactive | 36.1 µM (active) and 31.7 µM (active) | inactive | inactive |  | 
15 | COC(=O)NS(=O)(=O)c1ccc(N)cc1 | inactive | inactive | inactive |  |  | inactive | inactive | inactive | inactive | inactive | inactive | inactive | inactive | inactive | inactive | inactive | inactive |  | 
16 | CC1C=[C-]C=C1.[C-]#[O+].[C-]#[O+].[C-]#[O+].[Mn] | inactive | inactive | inactive |  |  | inactive | inactive | inactive | inactive |  | 54.5 µM (active) and 19.2 µM (active) | inactive | inactive | inactive | inactive |  | inactive |  | 
17 | CCCC1COC(Cn2cncn2)(c2ccc(Cl)cc2Cl)O1 (stereo not given) |  | inactive | inactive | inactive | inactive |  | inactive | 62.3 µM (active) and 68.6 µM (active) | inactive |  | 31.2 µM (active) and 9.69 µM (active) | inactive | inactive | inactive | 32.3 µM (active) and 35.6 µM (active) |  |  |  | 
18 | Cc1ccccc1O | inactive | inactive | inactive | inactive | inactive | inactive | inactive | inactive | inactive | inactive |  | inactive | inactive | inactive | inactive | inactive | inactive |  | 
19 | BrCCBr | inactive | inactive | inactive | inactive | inactive | inactive | inactive | inactive | inactive | inactive | inactive | inactive | inactive | inactive | 43.6 µM (active) and inactive |  |  |  | 
20 | O=[N+]([O-])c1ccc(Oc2ccc(Cl)cc2Cl)cc1 | inactive | inactive | inactive | inactive | inactive | inactive | inactive | inactive | inactive | inactive | 54.8 µM (active) and inactive | 63.6 µM (active) and inactive | inactive | inactive | 22.6 µM (active) |  |  |  | 
21 | OC(O)C(Cl)(Cl)Cl | inactive | inactive | inactive | inactive | inactive | inactive | inactive | inactive | inactive |  | inactive |  |  |  | inactive |  |  | -1.41% (inactive) | inactive
22 | CCCCOC(=O)c1ccccc1C(=O)OCCCC | inactive | inactive | inactive |  |  | inactive | inactive | inactive | inactive | inactive | inactive | inactive | inactive | inactive | inactive | inactive |  |  | 

Reference: PubChem BioAssay (Tox21)
